Screening results (PubChem)
Compounds with a hit are over-represented: about 2.3% of the library has one in this group of screens.
PfM18AAP inh-1 – PfM18AAP enzyme inhibition | recombinant PfM18AAP, H-Glu-NHMec fluorogenic cleavage | inhibition, % at 7.35 µM | 1.2% of 290,000 active;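 active = inhibition above the campaign mean inhibition over all tested compounds plus 3 SD, cut at about 28% in these data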
Rce1 inhib – yeast Ras-converting enzyme inhibition; yeast membranes, quenched prenylated peptide cleavage fluorescence; calls only; 0.27% of 290,000 active; AID 2563;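 active = fall in fluorescence gain of 50% or more versus controls, with final raw signal at or below 3038400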
Target sequence (Q03530 whole entry, looked up): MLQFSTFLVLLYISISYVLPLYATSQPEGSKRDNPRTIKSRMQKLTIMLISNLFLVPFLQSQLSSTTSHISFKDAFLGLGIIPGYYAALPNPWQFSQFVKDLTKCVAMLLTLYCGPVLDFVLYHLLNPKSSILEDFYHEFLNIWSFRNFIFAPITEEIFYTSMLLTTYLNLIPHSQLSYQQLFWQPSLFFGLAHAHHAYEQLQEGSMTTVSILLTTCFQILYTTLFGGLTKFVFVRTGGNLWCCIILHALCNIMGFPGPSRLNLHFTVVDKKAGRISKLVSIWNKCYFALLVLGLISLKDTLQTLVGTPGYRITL
DNA FID counter – counter-screen for HCV NS3 helicase inhibitors: DNA intercalator displacement; DNA fluorescent intercalator displacement, fluorescence; inhibition, % at 7.9 µM; 0.17% of 290,000 active; AID 1845; in the data active = inhibition above about 37%;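 also: higher means more ethidium bromide displaced from hairpin DNA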
Kir21 block – Kir2.1 (mouse) channel inhibition; AID 1672; HEK293-Kir2.1, FluxOR thallium flux fluorescence; active compounds read low; B-score at 10 µM; 0.85% of 310,000 active; P35561;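 active = fluorescence ratio B-score at or below minus 3 SD of library scores, with starting-brightness B-score within 2 SD, cut at about -4.2 in these data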;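 also: channel flux triggered by added potassium and thallium sulfate stimulus; B-score of peak minus minimum fluorescence over baseline after thallium stimulus; more negative B-score means stronger Kir2.1 block with less thallium influx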
PfM18AAP inh-2 – confirmation of Plasmodium falciparum M18 aspartyl aminopeptidase inhibitors; shares compounds with PfM18AAP inh-1; recombinant PfM18AAP, H-Glu-NHMec fluorogenic cleavage; inhibition, % at 7.35 µM; 28% of 2,400 active; AID 2170;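 active = mean inhibition over replicate wells above the hit cutoff set for the earlier primary screen, cut at about 29% in these data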
CTSL1 counter – counter-screen for PFM18AAP inhibitors: confirmation of human cathepsin L inhibitors; purified cathepsin L1, Z-Leu-Arg-MCA fluorescence; shares compounds with PfM18AAP inh-1; inhibition, % at 5.96 µM; 2,400 tested, under 10 active;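 active = average inhibition across replicates above the hit cutoff set in the earlier primary screen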
Target sequence (P07711 whole entry, looked up): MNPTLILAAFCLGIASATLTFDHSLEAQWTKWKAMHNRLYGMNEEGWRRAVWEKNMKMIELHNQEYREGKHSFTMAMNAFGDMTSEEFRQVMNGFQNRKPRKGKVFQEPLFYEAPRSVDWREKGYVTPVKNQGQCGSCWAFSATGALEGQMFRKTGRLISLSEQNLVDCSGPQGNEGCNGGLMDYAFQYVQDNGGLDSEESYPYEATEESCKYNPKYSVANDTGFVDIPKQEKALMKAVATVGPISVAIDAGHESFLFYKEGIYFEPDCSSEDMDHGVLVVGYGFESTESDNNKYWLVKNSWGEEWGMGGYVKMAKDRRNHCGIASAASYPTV
Hits are given with their value.

For O=C(COC(=O)c1ccccc1NC(=O)c1ccccc1)c1ccc([N+](=O)[O-])cc1 the results were PfM18AAP inh-1 40, Rce1 inhib inactive, DNA FID counter inactive, Kir21 block inactive, PfM18AAP inh-2 inactive and CTSL1 counter inactive.
Screening COc1ccc2c(-c3ccccc3)cc(N3CCOCC3)nc2c1 returned PfM18AAP inh-1 50, Rce1 inhib inactive, DNA FID counter inactive, Kir21 block inactive, PfM18AAP inh-2 inactive and CTSL1 counter inactive.
`CCOc1ccc(S(=O)(=O)Nc2ncn[nH]2)cc1` gave PfM18AAP inh-1 46, Rce1 inhib inactive, DNA FID counter inactive, Kir21 block inactive, PfM18AAP inh-2 33 and CTSL1 counter inactive.
For Cc1ccc(C(=O)N/N=C/c2ccoc2)cc1C the results were PfM18AAP inh-1 inactive, Rce1 inhib inactive, DNA FID counter inactive and Kir21 block inactive.
Screening O=C(CSc1nnc(CNC(=O)c2c(F)cccc2Cl)o1)NCc1ccccc1 returned PfM18AAP inh-1 inactive, Rce1 inhib inactive, DNA FID counter inactive and Kir21 block inactive.
CCNC(=S)NNC(=O)c1cccs1 was read as PfM18AAP inh-1 35.9, Rce1 inhib inactive, DNA FID counter inactive, Kir21 block inactive, PfM18AAP inh-2 inactive and CTSL1 counter inactive.
C=C(C)COc1ccc(-c2nc(N)ncc2-c2ccc(Cl)cc2)c(O)c1 was read as PfM18AAP inh-1 inactive, Rce1 inhib inactive, DNA FID counter inactive and Kir21 block inactive.
For CC(C)Cc1nnc(NC(=O)CN2C(=O)NC3(CCCC3)C2=O)s1 the results were Rce1 inhib inactive and Kir21 block inactive.
Screening O=C(NC(=S)NNC(=O)c1ccccc1O)c1ccco1 returned PfM18AAP inh-1 33, Rce1 inhib inactive, DNA FID counter inactive, Kir21 block inactive, PfM18AAP inh-2 30 and CTSL1 counter inactive.
Clc1ccc(N=c2ssnc2Cl)cc1 was read as PfM18AAP inh-1 inactive, Rce1 inhib inactive, DNA FID counter inactive and Kir21 block inactive.
COc1ccc2c(c1)c(C(=O)N/N=C/c1ccc(O)c(O)c1)c(C)n2C was read as PfM18AAP inh-1 51, Rce1 inhib inactive, DNA FID counter inactive, Kir21 block inactive, PfM18AAP inh-2 40 and CTSL1 counter inactive.
CCOC(=O)/C(=C\C=C1/Sc2ccccc2N1CC)C(C)=O was read as PfM18AAP inh-1 45, Rce1 inhib inactive, DNA FID counter inactive, Kir21 block inactive, PfM18AAP inh-2 inactive and CTSL1 counter inactive.
O=C(CNC(=O)c1ccc(Br)cc1)NCC(=O)OCC(=O)c1ccc([N+](=O)[O-])cc1 was read as PfM18AAP inh-1 38, Rce1 inhib inactive, DNA FID counter inactive, Kir21 block inactive, PfM18AAP inh-2 inactive and CTSL1 counter inactive.
`Cc1ccc(S(=O)(=O)N2Cc3ccccc3CC2C(=O)NC(C)(C)C)cc1` (configuration not stated) gave PfM18AAP inh-1 inactive, Rce1 inhib inactive, DNA FID counter inactive and Kir21 block inactive.
For COc1cc(NC(=O)Nn2cnnc2)cc(OC)c1OC the results were PfM18AAP inh-1 69, Rce1 inhib inactive, DNA FID counter inactive, Kir21 block inactive, PfM18AAP inh-2 54 and CTSL1 counter inactive.
Screening CC(C)n1cnc2c(=S)nc[nH]c21 returned PfM18AAP inh-1 inactive, Rce1 inhib inactive, DNA FID counter inactive, Kir21 block inactive, PfM18AAP inh-2 inactive and CTSL1 counter inactive.
COc1cc2c(cc1OC)C(COc1ccc([N+](=O)[O-])cc1)NCC2 (configuration not stated) was read as PfM18AAP inh-1 inactive, Rce1 inhib inactive, DNA FID counter inactive and Kir21 block inactive.
CCOC(=O)c1sc(NNC(=O)c2ccc(C)cc2)nc1C was read as PfM18AAP inh-1 37, Rce1 inhib inactive, DNA FID counter inactive, Kir21 block inactive, PfM18AAP inh-2 inactive and CTSL1 counter inactive.
Screening CN(C(=O)c1cncc(Br)c1)C1C2CC3CC(C2)CC1C3 (configuration not stated) returned PfM18AAP inh-1 inactive, Rce1 inhib inactive, DNA FID counter inactive and Kir21 block inactive.
`Cc1ccccc1NC(=S)C1=C(O)c2sccc2N(C)S1(=O)=O` gave PfM18AAP inh-1 33.2, Rce1 inhib inactive, DNA FID counter inactive, Kir21 block inactive, PfM18AAP inh-2 inactive and CTSL1 counter inactive.
CC1(C)Cc2c(c(N3CCOCC3)nc3sc(C(=O)Nc4ccccc4)c(N)c23)CO1 was read as PfM18AAP inh-1 37, Rce1 inhib inactive, DNA FID counter inactive, Kir21 block inactive, PfM18AAP inh-2 inactive and CTSL1 counter inactive.
Screening CCN(CC)c1ccc(C2C3CCCCC3(O)CCN2CC(=O)N2CCCCC2)cc1 (configuration not stated) returned PfM18AAP inh-1 49, Rce1 inhib inactive, DNA FID counter inactive, Kir21 block inactive, PfM18AAP inh-2 inactive and CTSL1 counter inactive.
`CC(=O)Nc1cccc(NC(=O)c2csc(C)c2)c1` gave PfM18AAP inh-1 inactive, Rce1 inhib inactive, DNA FID counter inactive and Kir21 block inactive.
Screening CCCn1cc(CN2CCC(n3nccc3NC(=O)c3ccc4c(c3)OCO4)CC2)c(C)n1 returned PfM18AAP inh-1 inactive, Rce1 inhib inactive, DNA FID counter inactive and Kir21 block inactive.
`CCNC(=S)NNc1nncc2ccccc12` gave PfM18AAP inh-1 36, Rce1 inhib inactive, DNA FID counter inactive, Kir21 block inactive, PfM18AAP inh-2 inactive and CTSL1 counter inactive.
For CC(C)(C)c1nnc(N/N=C/c2ccccc2)n(N)c1=O the results were PfM18AAP inh-1 47, Rce1 inhib inactive, DNA FID counter inactive, Kir21 block inactive, PfM18AAP inh-2 inactive and CTSL1 counter inactive.
Screening Cn1c(SCC(=O)c2ccc(O)c(O)c2)nnc1-c1ccccc1 returned PfM18AAP inh-1 48, Rce1 inhib inactive, DNA FID counter inactive, Kir21 block inactive, PfM18AAP inh-2 inactive and CTSL1 counter inactive.
O=C(CNC(=O)c1ccc(Br)cc1)NCC(=O)OCC(=O)c1ccc(F)cc1 was read as PfM18AAP inh-1 inactive, Rce1 inhib inactive, DNA FID counter inactive and Kir21 block inactive.
`Cc1ccc(S(=O)(=O)N2CC=C(c3ccc(F)cc3)CC2)cc1` gave PfM18AAP inh-1 76, Rce1 inhib inactive, DNA FID counter inactive, Kir21 block inactive, PfM18AAP inh-2 inactive and CTSL1 counter inactive.
CC1CCC/C(=N/Nc2nc3ccccc3s2)C1 (configuration not stated) was read as PfM18AAP inh-1 39, Rce1 inhib inactive, DNA FID counter inactive, Kir21 block inactive, PfM18AAP inh-2 inactive and CTSL1 counter inactive.
Screening Cc1ccc(CNc2ccc3c(c2)ncn3C(C)(C)C)cc1 returned PfM18AAP inh-1 33, Rce1 inhib inactive, DNA FID counter inactive, Kir21 block inactive, PfM18AAP inh-2 inactive and CTSL1 counter inactive.
Screening CCC(C)(C)NC(=O)C(c1ccc(OC)cc1)N(C(=O)CCC(=O)Nc1cc(C)on1)c1cc(OC)ccc1OC (configuration not stated) returned PfM18AAP inh-1 inactive, Rce1 inhib inactive, DNA FID counter inactive and Kir21 block inactive.
